Source: PubChem BioAssay AID687028 (Broad Institute, 2013)
The whole screen tested about 1,400 compounds, of which about 55 (4%) were called active. No rule for the calls is given here. These entries were drawn from the full list. Results with a measured potency or affinity are listed apart.

Assay: viability loss in A549 cells – cell-based, plate reader, cherry-pick samples, cytotoxicity control, dose response (AID 687028);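 also: cells incubated with compound for three days before reading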
Conditions: series mostly up to 19.5 µM
With `COc1ccc2c3c([nH]c2c1)[C@@H](CO)N(Cc1ccc(F)cc1)CC31CN(C(=O)NC(C)C)C1` the outcome was “inactive”. In the case of `Cn1cc(CC(=O)Nc2ccc(Nc3cccnc3)cc2)c2ccccc21`, the outcome is reported as “inactive”. With `O=S(=O)(c1ccc(F)cc1)N1CC[C@@H]2[C@H]1c1cc(-c3ccc(F)cc3)ccc1N[C@@H]2CO` the outcome was “inactive”. With `CCC(=O)N1CC[C@@H]2[C@H](CO)Nc3ccc(-c4cccc(C#N)c4)cc3[C@@H]21` the outcome was “inactive”. For `O=C(OCc1ccccc1)N1CCCC2CC1c1ccccc12` (centres undefined), the outcome was “inactive”. With `CCCCN(C(=O)c1ccc2c(c1)NC(=O)CS2)c1ccccc1` the outcome was “inactive”. In the case of `C[C@H](NC(=O)[C@@H]1CCCN1C(=O)OC(C)(C)C)c1ccccc1`, the outcome is reported as “inactive”. In the case of `CC1CCC(CN2CCN=C2Nc2ccccc2)CC1` (centres undefined), the outcome is reported as “inactive”. For `COc1ccc(-c2oc3ccc(-c4cc(OC)c(OC)c(OC)c4)cc3c2-c2ccc(OC)nc2)cc1`, the outcome was “inactive”. For `COc1cc(-c2cnc3c(NC(C)=O)cc(-c4ccccc4CN(C)C)cn23)cc(OC)c1OC`, the outcome was “inactive”. With `O=C(C1CCCN(S(=O)(=O)c2cccnc2)C1)N1CCN(c2ccccn2)CC1` (centres undefined) the outcome was “inactive”. In the case of `CCC(C)CN1C(=O)CSCC1(C)C(=O)Nc1ccc2c(c1)OCCO2` (centres undefined), the outcome is reported as “inactive”. With `C[C@H](CO)N1C[C@H](C)[C@@H](CN(C)C(=O)CCCN(C)C)OCCCC[C@H](C)Oc2ccc(NC(=O)CCCN(C)C)cc2C1=O` the outcome was “inactive”. For `CS(=O)(=O)N1[C@@H]2CNC[C@H]1C2c1ccc(-c2ccccc2)cc1` (some centres undefined), the outcome was “inactive”. With `COc1cccc(-c2ccc(C3[C@@H]4CN(S(=O)(=O)c5cn(C)cn5)C[C@H]3N4)cc2)c1` (some centres undefined) the outcome was “inactive”. With `O=C(NC1CCCCC1)[C@@H]1[C@@H](CO)[C@@H]2Cn3c(cccc3=O)[C@H]1N2Cc1cccnc1` the outcome was “inactive”. For `CN(Cc1nccs1)C(=O)c1ccc(OC2CCN(Cc3ccccn3)CC2)cc1`, the outcome was “inactive”. For `COc1ccc(NC(=O)N[C@H]2CC[C@@H](CCn3cc(C4(O)CCCC4)nn3)O[C@@H]2CO)cc1`, the outcome was “inactive”. For `COc1ccc(NC(=O)N[C@@H]2CC[C@@H](CCNS(=O)(=O)c3cccc(Cl)c3)O[C@@H]2CO)cc1`, the outcome was “inactive”. In the case of `O=C(NCCc1ccccc1)c1ccccc1NC(=O)C1CCCCC1C(=O)O` (centres undefined), the outcome is reported as “inactive”. In the case of `Cc1ccc(OCC(=O)NC2CCSc3ccccc32)cc1` (centres undefined), the outcome is reported as “inactive”. In the case of `CC1CC2=C(C(=O)O1)C(c1ccc(Cl)cc1)Nc1ccccc1N2` (centres undefined), the outcome is reported as “inactive”. In the case of `COc1ccc(C#Cc2ccc([C@H]3[C@@H](CO)N4CCCCN(S(=O)(=O)c5ccccc5)C[C@@H]34)cc2)cc1`, the outcome is reported as “inactive”. With `C[C@H](CO)N1C[C@H](C)[C@@H](CN(C)Cc2ccc(Oc3ccccc3)cc2)Oc2ccc(NC(=O)Cn3cnnn3)cc2CC1=O` the outcome was “inactive”.
